Experiments:
Assay in all cases: yeast three-hybrid, YBZ-1, SC-Leu-His + 0.5 mM 3-AT, 4 days
Settings in all cases: tags: N-Gal4 AD-HA kept; label: inside an RPR1-promoter hybrid RNA with tandem MS2 sites; ssRNA
PUM1 PUF domain R1-YGR = PUM1 PUF domain R1-YGR (Homo sapiens, UniProt Q14671 828-1176, S863Y;R864G;Q867R)
In short: (§1)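 A centromeric plasmid in strain YBZ-1 co-expressed Pumilio-1 PUF domain libraries, randomized at the three base-contacting residues of each repeat, with matching RNA elements; the strain carries a LexA–MS2 coat fusion and a HIS3 reporter. After four days on SC-Leu (input) or SC-Leu-His + 0.5 mM 3-AT (selection), the repeat regions were PCR-amplified and Illumina-sequenced. The interaction score is the log change in variant frequency from input to selection, using log2 and a pseudocount of 1 where absent.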

PUM1 PUF domain R1-RCT = PUM1 PUF domain R1-RCT (Homo sapiens, UniProt Q14671 828-1176, S863R;R864C;Q867T)
In short: as §1

PUM1 PUF domain R2-DWC = PUM1 PUF domain R2-DWC (Homo sapiens, UniProt Q14671 828-1176, N899D;Y900W;Q903C)
In short: as §1

PUM1 PUF domain R7-ARR = PUM1 PUF domain R7-ARR (Homo sapiens, UniProt Q14671 828-1176, S1079A;N1080R;E1083R)
In short: as §1

PUM1 PUF domain R4-PYS = PUM1 PUF domain R4-PYS (Homo sapiens, UniProt Q14671 828-1176, N971P;H972Y;Q975S)
In short: as §1

PUM1 PUF domain R4-DFL = PUM1 PUF domain R4-DFL (Homo sapiens, UniProt Q14671 828-1176, N971D;H972F;Q975L)
In short: as §1

PUM1 PUF domain R4-FNC = PUM1 PUF domain R4-FNC (Homo sapiens, UniProt Q14671 828-1176, N971F;H972N;Q975C)
In short: as §1

PUM1 PUF domain R4-PFL = PUM1 PUF domain R4-PFL (Homo sapiens, UniProt Q14671 828-1176, N971P;H972F;Q975L)
In short: as §1

PUM1 PUF domain R4-SHS = PUM1 PUF domain R4-SHS (Homo sapiens, UniProt Q14671 828-1176, N971S;Q975S)
In short: as §1

PUM1 PUF domain R6-IFC = target: T1, PUM1 PUF domain R6-IFC (Homo sapiens, UniProt Q14671 828-1176, N1043I;Y1044F;Q1047C)
T1 sequence: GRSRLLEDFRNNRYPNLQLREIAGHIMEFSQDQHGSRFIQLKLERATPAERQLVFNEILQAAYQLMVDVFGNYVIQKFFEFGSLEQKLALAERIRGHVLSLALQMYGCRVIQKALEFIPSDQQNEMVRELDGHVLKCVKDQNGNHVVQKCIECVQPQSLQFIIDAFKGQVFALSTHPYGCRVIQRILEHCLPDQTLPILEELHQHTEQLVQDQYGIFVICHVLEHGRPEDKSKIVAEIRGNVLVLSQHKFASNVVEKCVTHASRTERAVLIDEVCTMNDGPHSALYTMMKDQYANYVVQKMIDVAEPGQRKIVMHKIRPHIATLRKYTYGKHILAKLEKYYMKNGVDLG
In short: as §1

PUM1 PUF domain R7-DNV = PUM1 PUF domain R7-DNV (Homo sapiens, UniProt Q14671 828-1176, S1079D;E1083V)
In short: as §1

PUM1 PUF domain R7-RSW = PUM1 PUF domain R7-RSW (Homo sapiens, UniProt Q14671 828-1176, S1079R;N1080S;E1083W)
In short: as §1

PUM1 PUF domain R7-EPG = PUM1 PUF domain R7-EPG (Homo sapiens, UniProt Q14671 828-1176, S1079E;N1080P;E1083G)
In short: as §1

PUM1 PUF domain R3-SAE = PUM1 PUF domain R3-SAE (Homo sapiens, UniProt Q14671 828-1176, C935S;R936A;Q939E)
In short: as §1

In the case of “GGCUAGAACUAGUGGAUCCCCCGGCGCCCGGCGGCUCGAGCCCGGGUAAGUGUAAAUGGUCUGCAUGCCGCCGGGCGCCAUGCCUGCAGGUCGACUCUAGAAAACAUG”, the binding signal (PUM1 PUF domain R1-YGR) is reported as 2.18 log2 enrichment (interaction score) and the binding signal (PUM1 PUF domain R1-RCT) is reported as 3.84 log2 enrichment (interaction score).

“GGCUAGAACUAGUGGAUCCCCCGGCGCCCGGCGGCUCGAGCCCGGGUAAGUGUAAAAAGUCUGCAUGCCGCCGGGCGCCAUGCCUGCAGGUCGACUCUAGAAAACAUG” was tested, and the binding signal (PUM1 PUF domain R2-DWC) was 7.69 log2 enrichment (interaction score).

For “GGCUAGAACUAGUGGAUCCCCCGGCGCCCGGCGGCUCGAGCCCGGGUAAGUCUAAAUAGUCUGCAUGCCGCCGGGCGCCAUGCCUGCAGGUCGACUCUAGAAAACAUG”, the binding signal (PUM1 PUF domain R7-ARR) was 3.14 log2 enrichment (interaction score).

For “GGCUAGAACUAGUGGAUCCCCCGGCGCCCGGCGGCUCGAGCCCGGGUAAGUGUAUAUAGUCUGCAUGCCGCCGGGCGCCAUGCCUGCAGGUCGACUCUAGAAAACAUG”, the binding signal (PUM1 PUF domain R4-PYS) was 5.95 log2 enrichment (interaction score), the binding signal (PUM1 PUF domain R4-DFL) was 2.93 log2 enrichment (interaction score) and the binding signal (PUM1 PUF domain R4-FNC) was 3.02 log2 enrichment (interaction score). The binding signal (PUM1 PUF domain R4-PFL) was 4.21 log2 enrichment (interaction score) and the binding signal (PUM1 PUF domain R4-SHS) was 6.15 log2 enrichment (interaction score).

In the case of “GGCUAGAACUAGUGGAUCCCCCGGCGCCCGGCGGCUCGAGCCCGGGUAAGUGAAAAUAGUCUGCAUGCCGCCGGGCGCCAUGCCUGCAGGUCGACUCUAGAAAACAUG”, the binding signal (PUM1 PUF domain R6-IFC) is reported as 5.44 log2 enrichment (interaction score).

For “GGCUAGAACUAGUGGAUCCCCCGGCGCCCGGCGGCUCGAGCCCGGGUAAGUUUAAAUAGUCUGCAUGCCGCCGGGCGCCAUGCCUGCAGGUCGACUCUAGAAAACAUG”, the binding signal (PUM1 PUF domain R7-DNV) was 3.87 log2 enrichment (interaction score), the binding signal (PUM1 PUF domain R7-RSW) was 2.57 log2 enrichment (interaction score) and the binding signal (PUM1 PUF domain R7-ARR) was 3.69 log2 enrichment (interaction score). For the same sequence, the binding signal (PUM1 PUF domain R7-EPG) was 3.69 log2 enrichment (interaction score).

In the case of “GGCUAGAACUAGUGGAUCCCCCGGCGCCCGGCGGCUCGAGCCCGGGUAAGUGUAAGUAGUCUGCAUGCCGCCGGGCGCCAUGCCUGCAGGUCGACUCUAGAAAACAUG”, the binding signal (PUM1 PUF domain R3-SAE) is reported as 4.99 log2 enrichment (interaction score).

In the case of “GGCUAGAACUAGUGGAUCCCCCGGCGCCCGGCGGCUCGAGCCCGGGUAAGUGUAAAUCGUCUGCAUGCCGCCGGGCGCCAUGCCUGCAGGUCGACUCUAGAAAACAUG”, the binding signal (PUM1 PUF domain R1-YGR) is reported as 5.61 log2 enrichment (interaction score).
